According to PubChem BioAssay (NCI):
About 83,000 compounds went through this panel and 20% of them were active in at least one assay; those are over-represented in the sample as a whole.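 Cells were grown in 96-well plates and exposed to the test compound at a single concentration for 48 hours; results are reported as percent growth, with values below 10 considered active.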 Active and inactive are the calls of the source.

What follows are compounds tested on A549/ATCC NSCLC (assay: NCI-60 one-dose screen, 48 h (100 = growth as untreated, 0 = no growth, -100 = all killed)). Settings: 10 µM unless noted.

Row | Structure (SMILES) | growth
1 | O=P(O)(O)C(O)(Cc1cccnc1)P(=O)(O)O | 98.8% (inactive)
2 | O=C(Nc1cccc(Cl)c1)Nc1ccccc1Cl | 80.8% (inactive)
3 | Cc1nn(-c2ccccc2)c2nc3c(nc12)C1=NCCN1C(c1ccc(Cl)cc1)N3 (centres undefined) | 88.9% (inactive)
4 | C[N+](C)(C)CCCCCCCCCC[N+](C)(C)C | 103% (inactive)
5 | CC(=O)C1CCC2C3CC(C)=C4CC(O)CCC4(C)C3CCC12C (centres undefined) | 99.6% (inactive)
6 | COc1ccc2nc3ccccc3c(NCc3ccc(C)cc3)c2c1 | 19.3% (inactive)
7 | O=C(CCCN1CCC(O)(c2ccc(Br)cc2)CC1)c1ccc(F)cc1 | 73.5% (inactive)
8 | O=C(c1ccc(OCCN2CCCCC2)cc1)c1c(-c2ccc(O)cc2)sc2cc(O)ccc12 | 91.6% (inactive)
9 | ClCCn1cnc2c(SCc3ccccc3Cl)ncnc21 | 40.1% (inactive)
10 | O=C(N/N=C/c1ccc([N+](=O)[O-])o1)c1ccc(O)cc1 | 36.9% (inactive)
11 | Oc1ccc(-c2nnc3c4[nH]ccc4ncn23)cc1 | 93.7% (inactive)

The compounds below were run on 786-0 renal in the same assay as above. Settings: 10 µM unless noted.

Row | Structure (SMILES) | growth
12 | COC(=O)[C@@H](Cc1c[nH]c2ccccc12)NC(=O)/C=C/c1ccccc1 | 28.8% (inactive)
13 | NNc1ccc(S(N)(=O)=O)cc1 | 103% (inactive)
14 | COc1ccc(-c2ccc(-c3ccc(C(=N)N)s3)s2)cc1 | -64.4% (active)
15 | O=P(O)(O)C(O)(Cc1cccnc1)P(=O)(O)O | 108% (inactive)
16 | O=C1OC(/C=C/c2ccccc2)=NC/1=C/c1ccccc1[N+](=O)[O-] | 97.6% (inactive)
17 | N/C(=N\O)c1ncc(-c2ccc(C(F)(F)F)cc2)c(NC2CCCCCC2)n1 | -91.5% [100 µM] (active)
18 | Cc1cc(Nc2c3ccccc3nc3ccccc23)ccc1NS(C)(=O)=O | 39.8% (inactive)
19 | COC(=O)[C@H](Cc1cn(C)cn1)NC(=O)[C@H](CC(C)C)NC(=O)Nc1cc(C(F)(F)F)cc(C(F)(F)F)c1 | -94.9% [100 µM] (active)
20 | N=C(N)c1ccc(-c2ccc(-c3cccs3)s2)cc1F | -86% (active)
21 | O=C(Nc1cccc(Cl)c1)Nc1ccccc1Cl | 82.1% (inactive)
22 | CCCCCCCCCCCCCC | 99.4% (inactive)
23 | Cc1nn(-c2ccccc2)c2nc3c(nc12)C1=NCCN1C(c1ccc(Cl)cc1)N3 (centres undefined) | 76.6% (inactive)
24 | COc1cc(OC)c(C(=O)/C=C/c2cccc(OC(C)=O)c2)cc1CC=C(C)C | 91.4% (inactive)
25 | C[N+](C)(C)CCCCCCCCCC[N+](C)(C)C | 109% (inactive)
26 | Cc1cc2nc(CN)[nH]c2cc1C | 97.4% (inactive)
27 | CC(=O)C1CCC2C3CC(C)=C4CC(O)CCC4(C)C3CCC12C (centres undefined) | 94.3% (inactive)
28 | N=C(N)c1ccc(-c2ccc(-c3ccco3)o2)cc1F | 4.8% (active)
29 | N#Cc1ccc(-c2ccc(-c3cccs3)o2)cc1F | 67.2% (inactive)
30 | O=C(Nc1cccc(-n2ccc3c(NC(=O)c4ccccc4)nccc32)c1)c1ccc(Cl)c(Cl)c1 | -93% (active)

Row | Structure (SMILES) | growth
31 | COc1ccc2nc3ccccc3c(NCc3ccc(C)cc3)c2c1 | 15.8% (inactive)
32 | COc1cc(OC)cc(-c2ccc(-c3ccc(C(=N)N)s3)s2)c1 | -80.4% (active)
33 | COc1ccc(-c2cc(-c3cc4ccccc4oc3=O)n(-c3ccccc3)n2)cc1 | -31.5% (active)
34 | O=C1c2cccc3cccc(c23)C(=O)N1CCCCCCCCCCN1C(=O)c2cccc3cccc(c23)C1=O | 109% (inactive)
35 | O=C(CCCN1CCC(O)(c2ccc(Br)cc2)CC1)c1ccc(F)cc1 | 69% (inactive)
36 | O=C(c1ccc(OCCN2CCCCC2)cc1)c1c(-c2ccc(O)cc2)sc2cc(O)ccc12 | 74.7% (inactive)
37 | CCCCCc1c(C)[nH]c(/C=C2\N=C(c3ccc[nH]3)C=C2Oc2ccc(OC)cc2)c1C | -92.2% [100 µM] (active)
38 | ClCCn1cnc2c(SCc3ccccc3Cl)ncnc21 | 33% (inactive)
39 | O=C(N/N=C/c1ccc([N+](=O)[O-])o1)c1ccc(O)cc1 | 63.4% (inactive)
40 | CCS(=O)(=O)Nc1cccc(Nc2c3cccc(C)c3nc3c(C)cccc23)c1OC | -42.1% (active)
41 | CCN(C(=O)CCl)C(C)(C)C(SSSC(c1ccc(Cl)cc1)C(C)(C)N(CC)C(=O)CCl)c1ccc(Cl)cc1 (centres undefined) | 79.7% (inactive)
42 | CCOC(=O)C(CCCCC(NC(C)=O)(C(=O)OCC)C(=O)OCC)(NC(C)=O)C(=O)OCC | 99.4% (inactive)
43 | COc1ccc(-n2nc(C(=O)Nc3ccc(F)cc3)nc2-c2cc(OC)c(OC)c(OC)c2)cc1 | 83.6% (inactive)
44 | ClC1=NC(Cl)C(Cl)=N/C1=N\c1ncn[nH]1 (centres undefined) | 81.2% (inactive)
45 | COc1cc2c(cc1OC)-c1cc(OC)c(OC)cc1C(CN(C)C)C2 (centres undefined) | 16.9% [100 µM] (inactive)
46 | Oc1ccc(-c2nnc3c4[nH]ccc4ncn23)cc1 | 95.6% (inactive)
47 | COc1ccc(/C=N/NC(N)=S)c(OC)n1 | 104% (inactive)
48 | CC(C)(C)c1cc(C[P+](c2ccccc2)(c2ccccc2)c2ccccc2)cc(C(C)(C)C)c1O | 8.5% (active)
49 | FC(F)(F)c1cc(-c2nnc3n2N=C(Cl)CS3)cc(C(F)(F)F)c1 | 93.5% (inactive)
